In all, about 290,000 compounds went through this assay and about 1,800 (0.62%) were called active. Many of the other results were omitted from the sample, so actives are more common in it than they were. A number with no mark means an inactive call. No stated cut-off is given here; in the data, active means inhibition above about 50%; inactive means the rest.

The assay in a line: NOD2 signaling inhibitors, cell-based, luminescence, uHTS, HEK293 (AID 1566). The note with it: HEK293 NOD2/NF-kB luciferase reporter, at 4 µM, stronger effect = higher value.
The inhibition is the drop in the measured response relative to a control, in per cent. As to `C=CCn1c(-c2cccn(Cc3ccccc3)c2=O)n[nH]c1=S`, the inhibition is 15.3%.

Turning to `Cc1ccc(NC2CCCN(C(=O)CCn3nccc3C)C2)cc1C` (stereo not drawn), the inhibition is -4%.

On to `CC1=C(C(=O)OCc2ccccc2)C(c2cccc([N+](=O)[O-])c2)NC(=O)N1CCCCCC(=O)O` (stereo not drawn), for which the inhibition is 10.6%.

On to `CCN=C1NN=C(c2cc(C)n(Cc3ccco3)c2C)CS1`, for which the inhibition is 82.2% (active).

Consider `O=C(COc1ccc(Cl)cc1Cl)Nc1ccccn1`, for which the inhibition was 62.1% (active).

`O=C1c2[nH]nc(-c3ccccc3O)c2C(c2cccc(O)c2)N1Cc1ccco1` (stereo not drawn): the inhibition was 24.7%.

Turning to `O=C(O)COc1ccccc1/C=N/n1c(C2CCCCC2)n[nH]c1=S`, the inhibition is 17.3%.

With `Cc1ccc(S(=O)(=O)Nc2ccc(N3CCOCC3)cc2)cc1`, the inhibition was 0.3%.

In the case of `CC1CCN(S(=O)(=O)c2nnc(NC(=O)c3cccc([N+](=O)[O-])c3)s2)CC1`, the inhibition was 37.1%.

Regarding `O=C(CSc1nc(-c2ccco2)cc(C(F)(F)F)n1)N1CCSCC1`, the inhibition was 13.4%.

Turning to `COc1cccc(C2CC(=O)NC(SC)=C2C#N)c1` (stereo not drawn), the inhibition was 27.4%.

`C/C(=N/NC(=O)Cc1c(C)[nH][nH]c1=O)c1ccc(O)cc1`: the inhibition was -3%.

For the molecule `O=C(Cc1c(Cl)cccc1Cl)Nc1ccncc1Cl`, the inhibition was 13.2%.

In the case of `CCc1ccc(-c2cc(C)no2)cc1S(=O)(=O)N1CCOc2ccc(C)cc21`, the inhibition was 16.8%.

For `CN1C(=O)/C(=C/c2ccccc2F)Sc2ccc(C(=O)NCC3CCCO3)cc21` (stereo not drawn), the inhibition is 17%.

On to `CCN1CCN(CC(=O)N2c3ccccc3Sc3ccccc32)CC1`, for which the inhibition was 21.1%.

For the molecule `O=C(COc1ccccc1)Nc1nc(-c2ccc(S(=O)(=O)N3CCOCC3)cc2)cs1`, the inhibition was 25.3%.

In the case of `O=C(CC1C(=O)NCCN1C(=O)Nc1ccc(Cl)cc1)Nc1ccc(F)cc1` (stereo not drawn), the inhibition was 8.1%.

Regarding `CCN(CC)c1nc2c(c(=O)[nH]c(=O)n2C)n1Cc1ccccc1Cl`, the inhibition is 5.7%.

For `CC(C)CC(N)c1cn([C@@H](CCC(=O)O)C(=O)N2CCNCC2)nn1` (stereo partly drawn), the inhibition was -7.7%.

In the case of `S=C(NCc1ccccc1)Nc1cccc2ccccc12`, the inhibition is 3.3%.

For `CC(C)(C)NC(=O)CSc1nc2scc(-c3ccccc3)c2c(=O)[nH]1`, the inhibition is 25.9%.

As for `COc1cc(C(=O)Nc2sc3c(c2C(=O)O)CCC3)cc(OC)c1OC`, the inhibition is 23.1%.

In the case of `COc1ccc(N/C(N)=N/c2nc(CSc3nnc(C)s3)cc(=O)[nH]2)cc1`, the inhibition was -37.9%.

Take `O=C(CN(CC1CCCO1)C(=O)CCC(=O)Nc1ccccn1)NCC1CCCO1` (stereo not drawn): the inhibition was 4.7%.

With `CC(SCc1ccccc1)C(=O)NC1CCCC1` (stereo not drawn), the inhibition is -2.5%.

Take `Cc1ccc(NC(=O)Cc2ccccc2)c(C)c1`: the inhibition is -14.9%.

Take `CCOC(=O)Cc1ccc(NC(=O)c2ccc(C(C)(C)C)cc2)cc1`: the inhibition was 61.9% (active).

On to `COc1ccccc1N1CCN(C(=O)CSc2nnc3c4ccccc4n(CC(=O)O)c3n2)CC1`, for which the inhibition is 9.3%.

`CCCC(C(=O)NC1CCCC1)N(CC1CCCO1)C(=O)c1snc(C(N)=O)c1N` (stereo not drawn): the inhibition was -7.3%.

Turning to `O=S(=O)(Nc1ccc(N2CCOCC2)cc1)c1ccc(F)cc1F`, the inhibition is -1.9%.

As for `COC(=O)[C@H](C)NC(=O)NC1CCCc2ccccc21` (stereo partly drawn), the inhibition is 3.2%.

As for `Cc1cc(C(=O)CSc2nnc3ccccn23)c(C)n1-c1ccccc1`, the inhibition is 66.8% (active).

For the molecule `O=C(N/N=C/c1ccc([N+](=O)[O-])cc1)c1cc2ccccc2o1`, the inhibition was 30.1%.

For `Cc1ccc(NC(=O)c2cc3ccccc3o2)cc1S(=O)(=O)N(C)C`, the inhibition is -98.2%.

In the case of `Cc1ccc(OCC(=O)NCCCNC(=O)c2ccc(C)nc2)cc1`, the inhibition is 7.3%.

On to `COC(=O)C1CC(Cl)CN1c1ncc(C(F)(F)F)cc1Cl` (stereo not drawn), for which the inhibition was 17.1%.

In the case of `C#CC(=O)N(c1ccc(OC)c(OC)c1)C(C(=O)NC1CCCC1)c1cccs1` (stereo not drawn), the inhibition was -0.2%.

`COC(=O)COc1ccc(S(=O)(=O)N2CCCCC2)cc1[N+](=O)[O-]`: the inhibition is 4.8%.

With `Cc1cc(NC(=O)CSc2ccc3nnc(-c4ccc(Cl)cc4)n3n2)no1`, the inhibition is 5.8%.

Consider `CC(=O)Nc1ccccc1OCC(=O)N(Cc1ccccc1)C(C)C`, for which the inhibition was 19.2%.

For `CCCC(=O)N(CCN1CCOCC1)c1nc2c(OCC)cccc2s1`, the inhibition was 5.2%.

As for `COc1ccc(-c2cc(C(F)(F)F)c(C#N)c(SCC(=O)O)n2)cc1`, the inhibition was 9.7%.

Turning to `Cc1nc(SCC(=O)Nc2ccnc3ccccc23)n[nH]1`, the inhibition was 17.9%.

`COc1ccccc1NC(=O)CSC1=NC(=O)C(Cc2ccccc2)C(=O)N1` (stereo not drawn): the inhibition is -3%.

For `O=C(CC1CC2CCC1C2)OCC(=O)c1c[nH]c2ccccc12` (stereo not drawn), the inhibition was 12.6%.

In the case of `CC(=O)Nc1ccc(SC(C)C(=O)NC2CCCC2)cc1` (stereo not drawn), the inhibition was -6.7%.

`O=C(O)c1ccccc1C(=O)c1ccc(Oc2ccccc2)cc1`: the inhibition was -0.9%.

As to `CN(C)CCNC(=S)NC1CCCCC1`, the inhibition was 8.6%.

Consider `Cc1csc(Nc2ccccc2C(F)(F)F)n1`, for which the inhibition was -3.5%.

For the molecule `CC(=O)Nc1cc2c(=O)n(Cc3ccccc3)c(C)nc2cc1N1CCOCC1`, the inhibition was 9.5%.

On to `COc1ccc(-c2nsc3c(N4CCCCC4)ncnc23)cc1`, for which the inhibition was -13.3%.

As to `CCCCNC1=CC(=O)C(=O)c2ccccc21`, the inhibition was -26.1%.

On to `Cc1cc(C(=O)COC(=O)c2ccccc2O)c(C)n1Cc1cccs1`, for which the inhibition is 89.6% (active).

Turning to `COCCn1c(C)cc(C2=NNC(=Nc3ccc(OC)cc3)SC2)c1C`, the inhibition was -9.9%.

`Cc1cc(NC(=O)CSc2nnc(CNC(=O)c3c(F)cccc3F)o2)no1`: the inhibition is -3.4%.

As for `Cc1oc(-c2ccc(Cl)cc2)nc1CS(=O)CC(=O)NCCCN1CCOCC1` (stereo not drawn), the inhibition is 16.6%.

Turning to `COc1ccc(S(=O)(=O)N2CCCCC2)cc1NC(=O)CN(C)C1CCCCC1`, the inhibition is 8%.

(Values after PubChem BioAssay AID1566 (Sanford-Burnham Center for Chemical Genomics, 2009).)
